This passage reports Potency and outcome results from PubChem BioAssay (Tox21).

Results filed as inconclusive are left out. Active and inactive are the calls of the source. Unless noted, calls follow the shape of the full dose curve.

A short description of assay [1]: Nuclear factor erythroid 2-related factor 2/antioxidant responsive element (Nrf2/ARE) small molecule agonists: qHTS cell viability counter screen in human keratinocytes (AID 1919968; active = well fitted curve in the direction sought with a large enough effect in the repeat runs; an effect the other way counts as inactive or inconclusive; also: nearly all actives have a fitted effect of over 55% in size). The essentials: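 Seed 1,500 KeratinoSens cells per well, then incubate 5 h at 37 C/5% CO2. Add compounds in DMSO and incubate 23 h. Add CellTiter-Fluor, wait 1 h and read fluorescence.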
(Quantitative high-throughput screening tests each substance at several concentrations.)

A short description of assay [2]: Nuclear factor erythroid 2-related factor 2/antioxidant responsive element (Nrf2/ARE) small molecule agonists: luciferase reporter gene qHTS assay in human keratinocytes (AID 1919969). Also: nearly all actives have a fitted effect of over 35% in size. In general terms: In a reporter assay the amount or activity of a reporter protein is the signal.
Assay [3] is described as follows: G protein-coupled receptor (GPCR) small molecule agonists, calcium flux assay: HEK293 wild type cell line counter screen (AID 1920065). The essentials: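 Counter-screen of the Tox21 10K library for non-specific calcium release: dye-loaded cells received compounds in DMSO and were monitored by kinetic fluorescence (480/540 nm, 3 min). Fifteen concentrations, run in triplicate.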
Background: Calcium assays in cells follow changes in intracellular calcium, usually with a dye or a luminescent sensor.

Assay [4] in a line: p53 small molecule agonists, cell-based qHTS assay with human liver microsomes (AID 1963577).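 Also: p53 response element beta-lactamase reporter cells with liver microsomes plus NADPH.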 The essentials: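 HLM-supplemented p53RE-bla reporter assay: 16 h compound exposure at 37 C, microsomes and NADPH each 0.5 mg/mL final, read by fluorescence intensity.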
Assay [5] can be described thus: p53 small molecule agonists, cell-based qHTS assay with rat liver microsomes (AID 1963578). The essentials: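 Quantitative HTS of the Tox21 10K library: p53RE-bla cells, rat liver microsomes plus NADPH at 0.5 mg/mL final each, 16 h at 37 C, beta-lactamase fluorescence detection.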
Assay [6] is described as follows: p53 small molecule agonists, cell-based qHTS assay with human liver microsomes: qHTS cell viability counter screen (AID 1963579). Also: nearly all actives have a fitted effect of over 45% in size. The essentials: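 Viability of p53RE-bla cells is measured as CellTiter-Glo luminescence following a 16 h, 37 C incubation with compound, liver microsomes from human donors and NADPH.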
The nature of assay [7]: p53 small molecule agonists, cell-based qHTS assay with rat liver microsomes: qHTS cell viability counter screen (AID 1963580). Also: nearly all actives have a fitted effect of over 45% in size. The essentials: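 Viability is assessed in parallel with the p53 reporter read: HCT-116 p53RE-bla cells receive compounds plus rat microsomes and NADPH (0.5 mg/mL final apiece), incubate 16 h at 37 C, and then CellTiter-Glo luminescence is recorded.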

Assay [8] is described as follows: p53 small molecule agonists, cell-based qHTS assay: qHTS cell viability counter screen (AID 1963581). Also: nearly all actives have a fitted effect of over 45% in size. The essentials:
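Cells: HCT-116 with p53 response element-driven beta-lactamase. Treatment: 16 h, 37 C, compounds in DMSO. Read: CellTiter-Glo luminescence after 30 min RT.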

The nature of assay [9]: p53 small molecule agonists, cell-based qHTS assay (AID 1963582; active = well fitted activation curve with a large enough effect in the signal ratio in the repeat runs, not every such curve was filed as active; the % refers to the signal ratio). The essentials:
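Quantitative HTS in p53RE-bla cells: after a 5 h settling period, compounds delivered in DMSO were left on cells for 16 h at 37 C, and reporter induction was measured as fluorescence following 2 h substrate loading.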

Assay [10] addresses 5-hydroxytryptamine receptor 2A (Homo sapiens) (UniProt P28223). As to the kind of experiment: 5-hydroxytryptamine receptor 2A (HTR2A) small molecule agonists, cell-based qHTS assay (AID 1963587). Also: nearly all actives have a fitted effect of over 30% in size. The essentials: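 CHO cells stably expressing human HTR2A, plated 18 h, loaded with calcium dye 1 h at 37 C. Agonist mode: compounds added and intracellular calcium fluorescence recorded kinetically for 2 min at 1 sec intervals.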

For assay [11], the target named is Muscarinic acetylcholine receptor M1 (Homo sapiens) (UniProt P11229). Kind of assay: Cholinergic receptor muscarinic 1 (CHRM1) small molecule antagonists, cell-based qHTS assay (AID 1963588). Also: nearly all actives have a fitted effect of over 40% in size. The essentials: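 CHRM1-CHO calcium-flux assay, antagonist mode. Cells were seeded 18 h, dye-loaded 1 h at 37 C and given compound for 5 min at RT, then acetylcholine was added at 50nM. FDSS fluorescence was read 3 min; 15 concentrations, three runs.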

Assay [12] shares this target. As to the kind of experiment: Cholinergic receptor muscarinic 1 (CHRM1) small molecule agonists, cell-based qHTS assay (AID 1963589). Also: nearly all actives have a fitted effect of over 35% in size. The essentials:
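Agonist-mode qHTS in CHO cells stably carrying human muscarinic M1. Intracellular calcium is tracked by fluorescence every second after compound transfer; each compound runs at 15 concentrations in three independent runs.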

Assay [13] in a line: cAMP Responsive Elements (CRE) small molecule agonists, cell-based qHTS assay (AID 1963590). The essentials: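 Agonist mode qHTS in CRE-bla HEK 293T cells: compounds dosed from DMSO for 3 h at 37 C/5% CO2, followed by LiveBLAzer B/G FRET substrate for 2 h at room temperature.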
A short description of assay [14]: cAMP Responsive Elements (CRE) small molecule antagonists, cell-based qHTS assay (AID 1963591; active = well fitted inhibition curve with a large enough effect in the signal ratio in the repeat runs, not every such curve was filed as active; the % refers to the signal ratio). The essentials:
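Antagonist mode: test compounds are co-incubated with the adenylyl cyclase activator NKH477 (0.25 uM final) on CRE-bla HEK293T cells for 3 h at 37 °C, followed by LiveBLAzer substrate loading.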

In assay [15] the target is Beta-2 adrenergic receptor (Homo sapiens) (UniProt P07550). Kind of assay: Adrenergic beta2 receptor (ADRB2) small molecule antagonists, cell-based qHTS assay (AID 1963592). Also: series mostly up to about 92 µM; nearly all actives have a fitted effect of over 50% in size. The essentials:
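Cells (CHO, stable ADRB2 overexpression) incubated 18-20hr at 37C; compounds added from DMSO; agonist mix (1nM isoproterenol, 100uM IBMX, 25uM Ro-20-1724) added; 0.5hr RT; d2-cAMP and anti-cAMP-cryptate added; 1hr RT; 665/615 nm read.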

The target in assay [16] is D(2) dopamine receptor (Homo sapiens) (UniProt P14416). Kind of assay: Dopamine D2 receptor (DRD2) small molecule agonists, cell-based qHTS assay (AID 1963594). Also: nearly all actives have a fitted effect of over 35% in size. The essentials: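 HEK293 cells stably expressing human DRD2, pre-treated with PDE inhibitor Ro20-1724 (0.1 mM final) and compound 10 min at room temperature, then stimulated with NKH477 (200nM […]) for 30 min. cAMP read by HTRF (665/620 nm).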

Assay [17] shares this target. Kind of assay: Dopamine D2 receptor (DRD2) small molecule antagonists, cell-based qHTS assay (AID 1963595; active = well fitted inhibition curve with a large enough effect in the signal ratio in the repeat runs, with a control signal flat; the % refers to the signal ratio). The essentials: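 DRD2-HEK293; 0.1 mM Ro20-1724; cpd 10 min RT; NKH477 200 nM + quinpirole 12 nM, 30 min RT; HTRF cAMP (cAMP-d2/anti-cAMP cryptate), 665/620 nm ratio after 1 h.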
The target of assay [18] is Gonadotropin-releasing hormone receptor (Homo sapiens) (UniProt P30968). Kind of assay: Human gonadotropin-releasing hormone receptor (GnRHR) small molecule agonists, calcium flux assay in GnRHR-HEK293 cells (AID 1920063). Also: nearly all actives have a fitted effect of over 35% in size. The essentials:
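Cells: HEK293 stably expressing human GnRHR. Steps: overnight (18 h) culture, 1 h calcium dye loading at 37 C, compound addition, kinetic fluorescence read at 480/540 nm. Each compound tested at 15 concentrations in triplicate.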

In assay [19] the target is KiSS-1 receptor (Homo sapiens) (UniProt Q969F8). Kind of assay: Human kisspeptin (KISS1R) small molecule agonists, calcium flux assay in KISS1R-HEK293 cells (AID 1920064; active = well fitted curve in the direction sought with a large enough effect in the repeat runs; an effect the other way counts as inactive or inconclusive). The essentials:
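Cells plated and incubated 18 h; dye added, 1 h at 37 C; compounds in DMSO pinned in; signal read at 480/540 nm every second for 3 min. Each compound tested at 15 concentrations in triplicate.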

Assay [20] deals with 5-hydroxytryptamine receptor 2A (Homo sapiens) (UniProt P28223). As to the kind of experiment: 5-hydroxytryptamine receptor 2A (HTR2A) small molecule antagonists, cell-based qHTS assay (AID 1963586). Also: nearly all actives have a fitted effect of over 45% in size. Also: potency is read from the fitted curve at half-maximal effect. The essentials: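 Antagonist-mode intracellular calcium assay: DOI (4 nM) added after 5 min compound pre-incubation at room temperature to dye-loaded HTR2A-CHO cells. Fluorescence followed for 3 min, sampled every second.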
5-hydroxytryptamine receptor 2A (Homo sapiens), sequence (P28223 whole entry, looked up): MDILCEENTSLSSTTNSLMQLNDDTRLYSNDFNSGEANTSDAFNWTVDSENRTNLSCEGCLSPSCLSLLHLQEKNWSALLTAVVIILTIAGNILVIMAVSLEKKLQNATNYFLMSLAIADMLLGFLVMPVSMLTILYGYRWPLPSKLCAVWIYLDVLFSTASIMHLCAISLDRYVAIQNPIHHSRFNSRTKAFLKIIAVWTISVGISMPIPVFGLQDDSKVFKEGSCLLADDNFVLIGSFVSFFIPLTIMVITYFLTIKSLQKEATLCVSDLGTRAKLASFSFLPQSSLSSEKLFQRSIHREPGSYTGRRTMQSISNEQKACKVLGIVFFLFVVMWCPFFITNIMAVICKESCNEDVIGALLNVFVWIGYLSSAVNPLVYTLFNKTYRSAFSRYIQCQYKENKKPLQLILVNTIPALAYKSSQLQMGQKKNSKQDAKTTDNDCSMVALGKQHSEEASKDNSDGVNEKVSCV

KiSS-1 receptor (Homo sapiens), sequence (Q969F8 whole entry, looked up): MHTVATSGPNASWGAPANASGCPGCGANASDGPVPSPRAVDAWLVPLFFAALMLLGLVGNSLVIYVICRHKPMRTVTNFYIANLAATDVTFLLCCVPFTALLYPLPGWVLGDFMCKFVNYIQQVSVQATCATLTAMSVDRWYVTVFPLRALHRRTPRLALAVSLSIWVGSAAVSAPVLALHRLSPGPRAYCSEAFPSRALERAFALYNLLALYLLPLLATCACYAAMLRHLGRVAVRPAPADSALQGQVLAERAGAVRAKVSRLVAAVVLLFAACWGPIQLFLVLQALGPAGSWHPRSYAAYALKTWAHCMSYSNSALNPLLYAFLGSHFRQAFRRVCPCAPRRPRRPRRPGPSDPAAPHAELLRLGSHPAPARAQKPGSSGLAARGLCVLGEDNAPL
Muscarinic acetylcholine receptor M1 (Homo sapiens), sequence (P11229 whole entry, looked up): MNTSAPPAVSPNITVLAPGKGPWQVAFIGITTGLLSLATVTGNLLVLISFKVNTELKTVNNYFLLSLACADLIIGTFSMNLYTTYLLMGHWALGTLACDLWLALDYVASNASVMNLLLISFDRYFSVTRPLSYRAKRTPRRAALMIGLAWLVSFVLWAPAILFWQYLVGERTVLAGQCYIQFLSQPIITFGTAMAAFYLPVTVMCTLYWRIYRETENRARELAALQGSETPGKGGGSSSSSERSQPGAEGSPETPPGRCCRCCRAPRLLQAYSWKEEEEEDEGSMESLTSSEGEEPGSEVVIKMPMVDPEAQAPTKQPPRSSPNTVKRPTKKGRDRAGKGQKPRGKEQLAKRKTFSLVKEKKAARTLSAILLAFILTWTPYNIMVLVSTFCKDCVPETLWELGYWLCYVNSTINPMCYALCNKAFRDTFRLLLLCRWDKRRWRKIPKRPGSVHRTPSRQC
Gonadotropin-releasing hormone receptor (Homo sapiens), sequence (P30968 whole entry, looked up): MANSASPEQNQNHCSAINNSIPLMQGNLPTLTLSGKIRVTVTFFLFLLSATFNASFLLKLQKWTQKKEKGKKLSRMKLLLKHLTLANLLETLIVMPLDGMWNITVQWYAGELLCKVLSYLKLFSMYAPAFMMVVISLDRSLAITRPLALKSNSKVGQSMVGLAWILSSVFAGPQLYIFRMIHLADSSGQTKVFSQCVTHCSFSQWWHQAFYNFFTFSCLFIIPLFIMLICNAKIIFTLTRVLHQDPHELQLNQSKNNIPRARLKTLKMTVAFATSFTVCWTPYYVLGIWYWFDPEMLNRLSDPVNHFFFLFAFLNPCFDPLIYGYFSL
Beta-2 adrenergic receptor (Homo sapiens), sequence (P07550 whole entry, looked up): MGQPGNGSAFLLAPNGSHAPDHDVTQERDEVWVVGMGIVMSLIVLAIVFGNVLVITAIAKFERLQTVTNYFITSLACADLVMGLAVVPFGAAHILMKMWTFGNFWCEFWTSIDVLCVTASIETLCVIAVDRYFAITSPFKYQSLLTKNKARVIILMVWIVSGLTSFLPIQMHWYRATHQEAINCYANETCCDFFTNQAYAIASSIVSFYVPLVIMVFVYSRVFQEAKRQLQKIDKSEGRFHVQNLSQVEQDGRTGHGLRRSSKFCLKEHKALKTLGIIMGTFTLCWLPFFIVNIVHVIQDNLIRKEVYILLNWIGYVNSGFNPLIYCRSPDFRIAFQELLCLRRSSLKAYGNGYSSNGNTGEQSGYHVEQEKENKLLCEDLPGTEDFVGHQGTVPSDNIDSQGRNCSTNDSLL
D(2) dopamine receptor (Homo sapiens), sequence (P14416 whole entry, looked up): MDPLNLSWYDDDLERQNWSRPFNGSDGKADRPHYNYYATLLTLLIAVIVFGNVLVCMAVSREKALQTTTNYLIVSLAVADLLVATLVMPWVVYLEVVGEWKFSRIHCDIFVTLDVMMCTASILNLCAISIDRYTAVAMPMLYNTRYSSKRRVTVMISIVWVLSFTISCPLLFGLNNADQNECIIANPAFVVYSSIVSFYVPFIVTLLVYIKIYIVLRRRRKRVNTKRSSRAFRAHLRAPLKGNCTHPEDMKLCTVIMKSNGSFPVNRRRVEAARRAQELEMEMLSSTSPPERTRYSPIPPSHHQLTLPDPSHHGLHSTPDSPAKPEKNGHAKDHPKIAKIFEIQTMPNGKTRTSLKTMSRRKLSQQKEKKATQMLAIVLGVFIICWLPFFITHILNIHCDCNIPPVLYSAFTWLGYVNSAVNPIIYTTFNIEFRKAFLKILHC

In the case of `O[C@@H]1CO[C@H]2[C@@H]1OC[C@@H]2O`, the Potency entry in assay [1], in assay [2], in [4], in assay [5], in assay [6] and in assay [7] was “inactive” throughout. Moreover, the Potency entry in assay [8], in assay [9], in [10], in [11], in [12] and in [13] was “inactive” throughout. For the same molecule, the Potency result in assay [14], in [15], in [16] and in assay [17] was “inactive” each time. The result in assay [3] was inactive.
Regarding `Cc1[nH]c(=O)c(C#N)cc1-c1ccc2nccn2c1`, the Potency result in assay [1], in assay [18], in assay [4], in assay [5], in assay [6] and in assay [7] was “inactive” each time. Moreover, the Potency entry in [8], in assay [9], in [20], in [10], in [11] and in assay [12] was “inactive” in each case. Moreover, the Potency result in [13], in assay [14], in [16] and in assay [17] was “inactive” each time. In addition, the result in assay [19] and in assay [3] was inactive.
As for `Cc1cccc(Oc2ccccc2)c1`, the Potency entry in assay [1], in assay [18], in [4], in [5], in assay [6] and in [7] was “inactive” in each case. For the same molecule, the Potency entry in assay [8], in assay [9], in assay [10], in assay [12], in assay [14] and in assay [15] was “inactive” each time. In addition, the Potency entry in [16] and in [17] was “inactive” in each case. Moreover, the result in assay [19] and in [3] was inactive. Moreover, the Potency in assay [20] was 1 nM (active).
Consider `C1OCOCO1`, for which the Potency result in assay [1], in assay [18], in assay [4], in assay [5], in [6] and in assay [7] was “inactive” each time. Also, the Potency result in assay [8], in assay [9], in assay [20], in assay [10], in assay [11] and in [12] was “inactive” throughout. In addition, the Potency result in assay [13], in assay [14], in assay [15] and in assay [17] was “inactive” throughout. Also, the result in assay [19] and in assay [3] was inactive.
Consider `CC(C)NCC(O)c1ccc2ccccc2c1` (stereo not given), for which the Potency entry in [1], in assay [18], in assay [4], in assay [5], in assay [6] and in assay [7] was “inactive” in each case. The Potency entry in assay [8], in [9], in assay [20], in [11], in [12] and in assay [13] was “inactive” in each case. Also, the Potency entry in [14] and in assay [17] was “inactive” in each case. In addition, the result in assay [19] and in [3] was inactive.
Regarding `Oc1cccc(O)c1O`, the Potency result in assay [1], in [18], in assay [4], in assay [5], in [6] and in assay [7] was “inactive” throughout. Further, the Potency entry in assay [8], in [9], in assay [14], in [15], in [16] and in [17] was “inactive” in each case. Further, the result in [19] and in assay [3] was inactive.
